Bioassay records (PubChem)
The list is not random: actives were taken first. Their share in the collection is about 13%.
Pf growth 96h: P. falciparum growth inhibition at 96 hours; P. falciparum luciferase reporter growth, 96 h; Potency, µM (series often up to 28.7 µM), most hits filed as inhibitors; 320,000 compounds, 6.9% hits; AID 504834
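Parasite growth measured via integrated firefly luciferase reporter in P. falciparum. Infected erythrocytes at 2% hematocrit, 0.05% parasitemia final were treated 96 hours at 37 C under 5% CO2, and luminescence was read.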
HCV inhibitor: HCV inhibition; Huh7.5.1 HCVcc-Cre infection, luciferase reporter, 44 h; Potency, µM (titrated, usually from 41.8 µM), most hits filed as inhibitors; 340,000 compounds, 3.4% hits; AID 651820
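Cells (1,000/well) were plated 4 h before compound, then infected with HCVcc-Cre virus (~0.5 moi). After 44 h further culture, infection was read as luciferase luminescence following a 15 min substrate incubation at room temperature.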
HCMV inh: inhibitors of human cytomegalovirus. 410,000 compounds, 4.5% hits. AID 1259415. HFF cells, HCMV-luciferase reporter, 72 h; active compounds read low. activity change, negative = inhibition, % at 57.5 µM; in the data active = activity change below about -60%; inconclusive = no clear call, values can overlap the other calls; inactive = above about -39%
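Luciferase read-out from HCMV-luciferase-infected HFFs (MOI 1 PFU/cell) 72 h post infection at 37C; compounds added after 16 h cell attachment; activity normalized between buffer-only basal and Salinomycin (10uM) inhibitor controls.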
Pf growth 48h: inhibits P. falciparum growth in the first generation, 48 h | P. falciparum luciferase growth in erythrocytes, 48 h | Potency, µM (titrated, usually from 28.7 µM), hits mostly inhibitors | 310,000 compounds, 5.9% hits | AID 504832
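Luciferase-expressing parasites in RBCs, 2% Hct / 0.1% parasitemia final; RPMI 1640 + 0.5% Albumax; 37 C, 5% CO2, one generation; luminescence read-out, lower signal = inhibition.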
A number is an active result; i = inactive; ? = inconclusive; nt = not tested or not shown; ! = a repeat was not active; [ ] = another dose, or the depositor's remark. Unless noted, calls come from the whole dose curve; as a rule, active = well fitted inhibition curve with a large enough effect; inconclusive = small, poorly fitted or top-dose-only effect, or another doubt; inactive = no such curve, though single readings can be large or run the other way.

SMILES	Pf growth 96h	HCV inhibitor	HCMV inh	Pf growth 48h
COc1ccc(CC(=O)NNC(=O)CCc2ccccc2)cc1OC	13µM	i	i	i
CC(C)(C)OC(=O)C[C@H]1C/C=C\C[C@H](CC(=O)NCCO)C(=O)N2CCC[C@@H]2COC1=O	nt	i	-60.4	nt
O=C(CCN1C(=O)C2CC=C(Cl)CC2C1=O)Nc1ccccc1O (configuration not stated)	1.04µM	?	i	i
COc1ccccc1-c1oc2ccccc2c1-c1ccccc1OC	nt	i	i	nt
COCCNC(=O)C1(C)CCN(Cc2cccc(Oc3ccccc3)c2)C1 (configuration not stated)	nt	nt	i	nt
Nc1ncnc2c1ncn2[C@@H]1O[C@H](COP(=O)(O)OP(=O)(O)OP(=O)(O)O)[C@@H](O)[C@H]1O	i	0.56µM	nt	i
Cc1ccccc1NC(=O)c1oc2c(c1C)-c1nn(Cc3cccc(Cl)c3)cc1CC2	nt	nt	i	nt
CCC1CCCCN1CCNS(=O)(=O)c1ccc2c(c1)oc(=O)n2C (configuration not stated)	i	i	i	i
CCc1cc2c(=O)c(-c3ccc4c(c3)OCCO4)coc2cc1OC(=O)c1ccco1	nt	10µM!	i	i
COc1ccc(NC(=O)CN(c2cc(C)cc(C)c2)S(=O)(=O)c2c(C)noc2C)cc1	i	i	?	nt
CCN(CC)C(=O)c1sc2c(c1C)c(=O)n(-c1ccc(Cl)c(Cl)c1)c(=O)n2CC(=O)Nc1cccc(OC)c1	nt	nt	i	nt
COc1ccc2c(Cl)c(-c3nnc(SCC(=O)c4ccccc4)n3C)sc2c1	nt	11µM	i	?
C[C@@H]1O[C@@H](O[C@@H]2C=C3CC[C@@H]4C(CC[C@]5(C)[C@@H](c6ccc(=O)oc6)CC[C@]45O)[C@@]3(C)CC2)[C@H](O)[C@H](O)[C@H]1O (some centres not stated)	i	0.56µM	-97	i
CCCCNC(=O)c1sc(=S)n2c1[nH]c(=O)c1ccc(C(=O)NCCc3ccc(OC)c(OC)c3)cc12	?	i	nt	?
O=[N+]([O-])c1ccc(N2CCN(Cc3ccccc3)CC2)c2c1no[n+]2[O-]	nt	nt	i	nt
CN1CCN(C(c2ccc(C(F)(F)F)cc2)c2cc(Cl)c3cccnc3c2O)CC1 (configuration not stated)	3.7µM	nt	?	?
COc1cc(NC(=O)c2ccccc2-n2cnnn2)cc(OC)c1	i	i	i	i
CCC(C(=O)Nc1c(C)cc(C)cc1C)n1c(=O)c(-c2ccccc2NC(C)=O)nc2ccccc21 (configuration not stated)	nt	nt	i	nt
Cc1ccc(NC(=O)C(CC(C)C)NS(=O)(=O)c2ccc3c(c2)oc(=O)n3C)c(C)c1 (configuration not stated)	nt	nt	i	nt
COc1cccc(/C=C2\SC(=S)N(CCC(=O)NC3C=CS(=O)(=O)C3)C2=O)c1 (configuration not stated)	?	?	i	?
CC(=O)C1=C(C)NC(SCC(=O)c2cc(Cl)ccc2Cl)=C(C#N)C1c1ccco1 (configuration not stated)	9.28µM	?	i	9.28µM
O=C(CN1CCN(c2ccccn2)CC1)Nc1ccc(Cl)c(C(F)(F)F)c1	i	i	i	i
CCc1ccc2nc3nc(C)cc(C)c3c(N)c2c1	1.65µM	?	i	?
CCOc1ccc2nc(N3C(=O)CNC3=S)sc2c1	?	i	-106	i
CCC(=O)NC(c1cccc([N+](=O)[O-])c1)c1c(O)ccc2ccccc12 (configuration not stated)	?	i	?	?
SMILES	Pf growth 96h	HCV inhibitor	HCMV inh	Pf growth 48h
COc1ccc(/C=C/C(=O)NC(C)C)cc1Br	?	i	i	?
Cc1c(CC(=O)O)c(=O)oc2c(C)c(OCc3ccc(F)cc3F)ccc12	i	i	?	i[0.00184 µM]
Cc1cc(C)c2c(SC(C)C)nc(N)nc2n1	i	i	i	i
Cc1ccc2c(c1)nnn2C1CCN(S(=O)(=O)c2ccc(C(=O)N(C)C)cc2)CC1	i	?	i	?
CCc1ccc(-n2nc(C)c3c2NC(=O)CSC3c2ccccc2C)cc1 (configuration not stated)	nt	nt	-80	nt
COC(=O)[C@@]12CCCN1[C@H](c1ccc(-c3cccc(Cl)c3)c(OC)c1)[C@H]1C(=O)N(C)C(=O)[C@H]12	0.33µM	?	i	2.3µM
CC(C)c1cnc2c(c1SCC(=O)c1ccc(Cl)cc1)c(=O)n(C)c(=O)n2C	nt	nt	i	nt
Cc1nc(Nc2cccc(O)c2)c2oc3ccccc3c2n1	i	13µM	i	i[0.00184 µM]
CCCCCCN1C[C@@H](n2cc(COC(=O)c3ccccc3)nn2)[C@H](O)C[C@@H]1c1ccccc1	nt	nt	-103	nt
COc1cccc(C(=O)/C=C/Nc2cc(C)ccc2O)c1	i	2.2µM	-79	?
COc1ccc(N2C(=O)c3ccccc3NC(=O)C2C(=O)Nc2ccc(N3CCOCC3)cc2)cc1 (configuration not stated)	nt	nt	i	nt
COCCCNC(=O)C(=O)NCCCOC(C)C	11.7µM	?	i	i
CC(=O)N1N=C(c2ccncc2)CC1c1ccccc1O (configuration not stated)	?	i	i	i
Fc1ccc(Nc2ccnc(Nc3ccc(F)cc3)n2)cc1	?	?	i	2.3µM
CC(C)[C@@H]1CN=C(N)N1C[C@@H]1CCCN1C[C@H](C)N1C[C@@H](Cc2ccccc2)N(CCc2ccc(Cl)c(Cl)c2)C1=N	nt	0.56µM	nt	nt
COC(=O)/C=c1/s/c(=C(/C#N)C(=O)N2CCCCC2)n(-c2ccccc2)c1=O	i	i	-69	i
CCOc1ccc(C2CC(=O)n3nc(-c4ccc(C)cc4)nc3S2)cc1OC (configuration not stated)	nt	nt	i	nt
CCCCn1c(-c2ccc(C(C)(C)C)cc2)nc2cc3[nH]c(=O)c(C(C)C)nc3cc21	4.7µM	i	i	?
Cc1cc(C)cc(OCC(=O)NCC2CCCO2)c1 (configuration not stated)	i	i	-65.3	i
COc1ccccc1OCC(=O)N(Cc1nc(-c2ccccc2)no1)C(C)C	i	3.2µM	i	i
CCC1=NN2C(=N)/C(=C\c3ccc(OCCOc4ccc(NC(C)=O)cc4)cc3)C(=O)N=C2S1	i	i	i	i
Cc1cccc(NC(=O)C2CCN(S(=O)(=O)c3c(C)noc3/C=C/c3ccco3)CC2)n1	?	?	-65.6	?
CCCCCCCC(=O)N1CCN(c2cc3c(cc2F)c(=O)c(C(=O)O)cn3CC)CC1	?	i	?	?
COc1ccc(C(=O)CSc2nnc(-c3ccco3)c(-c3ccco3)n2)cc1	1.5µM	i	?	i
Cc1ccc(NC(=O)c2nc(S(C)(=O)=O)ncc2N(Cc2ccc(C(C)(C)C)cc2)Cc2ccco2)cc1C	nt	nt	i	nt
COc1ccccc1C(=O)NCCC(=O)N1CCCCC1	i	i	i	i
COc1ccc(-c2noc(CSc3nnc(CCc4ccccc4)n3-c3ccccc3)n2)cc1OC	nt	11µM	i	?
O=C(c1noc2c1CCc1ccccc1-2)N1CCCc2ccccc21	nt	?	i	3.29µM
